Assays:
Experiment in all cases: log2 ratio of Biotin-Ahx-Ub-VS probe labelling (fragment/DMSO); higher = less target engagement (more negative = stronger competition), active = hit call of the paper (q ≤ 0.05, log2 ratio ≤ -1)
Details in all cases: compound concentration: 200 uM; treatment time: 3 h
[1] = target: T1, ALG13 (UniProt Q9NP73)
T1 sequence (whole entry): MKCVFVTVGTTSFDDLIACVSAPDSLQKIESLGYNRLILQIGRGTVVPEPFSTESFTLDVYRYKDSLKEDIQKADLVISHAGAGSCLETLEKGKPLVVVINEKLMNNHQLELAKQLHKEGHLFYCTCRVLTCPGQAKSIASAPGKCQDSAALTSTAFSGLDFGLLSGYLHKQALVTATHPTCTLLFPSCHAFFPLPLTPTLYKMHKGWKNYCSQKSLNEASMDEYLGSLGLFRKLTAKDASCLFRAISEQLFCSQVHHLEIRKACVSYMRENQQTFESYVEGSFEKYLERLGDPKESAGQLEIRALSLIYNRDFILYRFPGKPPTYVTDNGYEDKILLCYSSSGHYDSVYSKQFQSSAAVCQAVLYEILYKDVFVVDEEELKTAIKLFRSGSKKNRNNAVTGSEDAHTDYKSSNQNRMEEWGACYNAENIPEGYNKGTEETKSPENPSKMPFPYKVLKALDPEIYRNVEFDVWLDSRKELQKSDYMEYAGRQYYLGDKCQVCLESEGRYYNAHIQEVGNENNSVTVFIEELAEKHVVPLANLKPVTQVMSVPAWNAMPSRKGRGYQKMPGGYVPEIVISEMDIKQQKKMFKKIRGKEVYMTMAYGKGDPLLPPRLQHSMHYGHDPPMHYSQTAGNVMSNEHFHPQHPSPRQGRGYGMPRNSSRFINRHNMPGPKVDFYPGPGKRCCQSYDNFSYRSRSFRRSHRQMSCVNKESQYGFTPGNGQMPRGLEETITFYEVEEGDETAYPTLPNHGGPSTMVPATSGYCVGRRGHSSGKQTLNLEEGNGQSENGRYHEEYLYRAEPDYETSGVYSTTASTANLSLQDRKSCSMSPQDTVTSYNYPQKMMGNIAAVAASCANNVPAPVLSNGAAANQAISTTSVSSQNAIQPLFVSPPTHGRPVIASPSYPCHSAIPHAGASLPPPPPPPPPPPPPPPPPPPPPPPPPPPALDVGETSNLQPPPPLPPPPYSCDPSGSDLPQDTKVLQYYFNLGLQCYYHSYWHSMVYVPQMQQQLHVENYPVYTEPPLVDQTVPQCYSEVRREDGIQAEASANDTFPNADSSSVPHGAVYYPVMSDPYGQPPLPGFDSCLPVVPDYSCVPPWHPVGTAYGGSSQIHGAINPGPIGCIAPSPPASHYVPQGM
Procedure, shortened: (§1)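 Global-median-normalised Spectronaut label-free quantities were compared by unpaired t-test, and values are average log2 ratios of fragment over vehicle. Only proteins with ≥2 unique peptides were used. HEK293T lysate (495 µg per sample) was treated in triplicate with fragment at 200 µM or vehicle for 3 h and then with Biotin-Ahx-Ub-VS at 0.5 µM final for 1 h. Labelled DUBs were then NeutrAvidin-enriched, digested with LysC and trypsin, and run by diaPASEF LC-MS/MS.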

[2] = target: ATXN3 (UniProt P54252)
Procedure, shortened: as §1

[3] = target: T2, BAP1 (UniProt Q92560)
T2 sequence (whole entry): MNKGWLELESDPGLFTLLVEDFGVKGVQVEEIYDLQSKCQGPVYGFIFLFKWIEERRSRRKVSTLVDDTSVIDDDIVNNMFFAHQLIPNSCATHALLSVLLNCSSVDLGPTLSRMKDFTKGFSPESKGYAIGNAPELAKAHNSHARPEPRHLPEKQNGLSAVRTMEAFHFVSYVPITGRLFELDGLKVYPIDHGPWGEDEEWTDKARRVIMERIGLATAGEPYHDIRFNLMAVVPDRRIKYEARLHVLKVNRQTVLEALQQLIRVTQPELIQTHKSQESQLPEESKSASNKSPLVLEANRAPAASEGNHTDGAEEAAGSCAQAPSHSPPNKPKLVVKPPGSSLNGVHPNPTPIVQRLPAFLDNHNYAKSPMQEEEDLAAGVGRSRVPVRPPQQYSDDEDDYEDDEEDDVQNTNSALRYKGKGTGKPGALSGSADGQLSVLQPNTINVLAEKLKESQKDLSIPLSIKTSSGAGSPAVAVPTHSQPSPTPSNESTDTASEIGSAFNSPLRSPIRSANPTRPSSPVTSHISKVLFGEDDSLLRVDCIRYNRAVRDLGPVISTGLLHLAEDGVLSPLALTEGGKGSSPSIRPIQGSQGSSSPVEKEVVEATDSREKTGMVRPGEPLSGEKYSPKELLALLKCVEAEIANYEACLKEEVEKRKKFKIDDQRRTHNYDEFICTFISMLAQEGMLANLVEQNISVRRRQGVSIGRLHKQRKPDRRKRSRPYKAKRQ
Procedure, shortened: as §1

[4] = target: EIF3F (UniProt O00303)
Procedure, shortened: as §1

[5] = target: EIF3H (UniProt O15372)
Procedure, shortened: as §1

[6] = target: T3, FAM105A (UniProt Q9NUU6)
T3 sequence (whole entry): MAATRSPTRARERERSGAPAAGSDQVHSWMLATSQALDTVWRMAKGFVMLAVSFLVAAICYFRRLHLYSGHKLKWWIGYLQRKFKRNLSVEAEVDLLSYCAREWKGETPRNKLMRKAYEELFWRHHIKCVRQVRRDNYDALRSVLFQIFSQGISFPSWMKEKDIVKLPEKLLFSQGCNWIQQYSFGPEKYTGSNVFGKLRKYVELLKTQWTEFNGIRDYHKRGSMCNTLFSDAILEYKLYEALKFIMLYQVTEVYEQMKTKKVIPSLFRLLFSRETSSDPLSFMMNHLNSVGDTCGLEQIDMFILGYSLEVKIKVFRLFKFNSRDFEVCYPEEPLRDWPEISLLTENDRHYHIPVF
Procedure, shortened: as §1

[7] = target: OTUB1 (UniProt Q96FW1)
Procedure, shortened: as §1

[8] = target: T4, OTUD4 (UniProt Q01804)
T4 sequence (whole entry): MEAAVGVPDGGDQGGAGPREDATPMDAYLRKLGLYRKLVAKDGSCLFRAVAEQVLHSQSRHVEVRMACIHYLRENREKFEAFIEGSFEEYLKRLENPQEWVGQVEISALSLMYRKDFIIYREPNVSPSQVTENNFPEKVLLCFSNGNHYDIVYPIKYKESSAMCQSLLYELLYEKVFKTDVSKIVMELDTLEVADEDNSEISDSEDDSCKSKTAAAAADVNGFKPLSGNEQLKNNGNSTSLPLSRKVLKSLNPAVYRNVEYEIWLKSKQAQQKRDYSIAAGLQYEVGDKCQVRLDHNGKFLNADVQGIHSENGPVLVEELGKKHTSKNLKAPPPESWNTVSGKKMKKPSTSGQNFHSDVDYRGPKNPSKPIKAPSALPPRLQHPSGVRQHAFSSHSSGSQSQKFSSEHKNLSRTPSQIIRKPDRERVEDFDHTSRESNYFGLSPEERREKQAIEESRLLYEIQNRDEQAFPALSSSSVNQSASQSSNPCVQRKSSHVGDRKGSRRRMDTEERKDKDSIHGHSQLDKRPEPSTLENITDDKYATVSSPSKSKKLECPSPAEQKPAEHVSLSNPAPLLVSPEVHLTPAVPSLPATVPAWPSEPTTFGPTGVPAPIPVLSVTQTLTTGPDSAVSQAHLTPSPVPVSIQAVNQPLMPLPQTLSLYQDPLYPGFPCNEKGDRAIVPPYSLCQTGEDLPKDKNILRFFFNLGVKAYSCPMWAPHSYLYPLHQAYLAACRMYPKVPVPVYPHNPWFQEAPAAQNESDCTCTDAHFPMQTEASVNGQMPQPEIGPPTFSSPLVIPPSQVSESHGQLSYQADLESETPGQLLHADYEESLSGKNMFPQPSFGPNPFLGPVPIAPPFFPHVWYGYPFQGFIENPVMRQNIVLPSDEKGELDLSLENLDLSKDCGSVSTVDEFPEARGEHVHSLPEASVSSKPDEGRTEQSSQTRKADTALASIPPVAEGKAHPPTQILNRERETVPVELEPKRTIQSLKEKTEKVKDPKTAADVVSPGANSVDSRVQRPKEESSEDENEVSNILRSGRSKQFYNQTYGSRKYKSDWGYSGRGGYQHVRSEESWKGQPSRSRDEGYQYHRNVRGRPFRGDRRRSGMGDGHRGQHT
Procedure, shortened: as §1

[9] = target: T5, OTUD5 (UniProt Q96G74)
T5 sequence (whole entry): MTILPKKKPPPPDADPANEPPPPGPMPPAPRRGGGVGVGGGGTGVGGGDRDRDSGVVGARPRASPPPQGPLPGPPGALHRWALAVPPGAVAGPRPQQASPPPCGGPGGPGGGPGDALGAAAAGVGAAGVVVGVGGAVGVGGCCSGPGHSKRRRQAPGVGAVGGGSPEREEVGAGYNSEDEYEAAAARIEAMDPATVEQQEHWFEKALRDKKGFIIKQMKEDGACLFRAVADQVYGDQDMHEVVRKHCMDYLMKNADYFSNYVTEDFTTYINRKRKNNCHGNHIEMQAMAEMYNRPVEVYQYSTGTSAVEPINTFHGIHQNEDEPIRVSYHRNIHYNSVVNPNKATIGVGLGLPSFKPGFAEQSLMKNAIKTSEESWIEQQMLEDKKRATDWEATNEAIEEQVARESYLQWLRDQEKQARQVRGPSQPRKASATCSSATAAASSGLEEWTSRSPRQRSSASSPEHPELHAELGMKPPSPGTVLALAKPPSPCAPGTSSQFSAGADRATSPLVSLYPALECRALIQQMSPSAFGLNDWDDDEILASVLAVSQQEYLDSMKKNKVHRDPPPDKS
Procedure, shortened: as §1

Measured: log2 ratio of Biotin-Ahx-Ub-VS probe labelling

Sequence of EIF3F (O00303 whole entry): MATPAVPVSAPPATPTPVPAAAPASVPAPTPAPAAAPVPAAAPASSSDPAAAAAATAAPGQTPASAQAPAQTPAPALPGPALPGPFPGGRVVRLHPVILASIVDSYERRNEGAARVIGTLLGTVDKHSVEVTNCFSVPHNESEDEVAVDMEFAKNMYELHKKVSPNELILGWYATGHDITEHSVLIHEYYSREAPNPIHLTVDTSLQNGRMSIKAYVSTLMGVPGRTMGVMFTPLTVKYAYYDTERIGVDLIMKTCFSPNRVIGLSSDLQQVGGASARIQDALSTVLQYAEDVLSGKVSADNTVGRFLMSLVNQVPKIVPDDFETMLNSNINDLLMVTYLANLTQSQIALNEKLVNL
Sequence of ATXN3 (P54252 whole entry): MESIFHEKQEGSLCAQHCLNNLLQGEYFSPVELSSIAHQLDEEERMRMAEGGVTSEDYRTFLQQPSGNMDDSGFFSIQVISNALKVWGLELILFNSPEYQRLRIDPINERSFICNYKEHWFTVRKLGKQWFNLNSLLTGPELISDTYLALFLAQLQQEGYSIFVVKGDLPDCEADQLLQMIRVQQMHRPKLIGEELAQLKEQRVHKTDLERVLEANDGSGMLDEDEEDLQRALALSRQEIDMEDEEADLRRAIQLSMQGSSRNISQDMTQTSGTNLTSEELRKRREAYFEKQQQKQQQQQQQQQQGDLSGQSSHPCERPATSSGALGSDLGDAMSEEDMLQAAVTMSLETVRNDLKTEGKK
Sequence of EIF3H (O15372 whole entry): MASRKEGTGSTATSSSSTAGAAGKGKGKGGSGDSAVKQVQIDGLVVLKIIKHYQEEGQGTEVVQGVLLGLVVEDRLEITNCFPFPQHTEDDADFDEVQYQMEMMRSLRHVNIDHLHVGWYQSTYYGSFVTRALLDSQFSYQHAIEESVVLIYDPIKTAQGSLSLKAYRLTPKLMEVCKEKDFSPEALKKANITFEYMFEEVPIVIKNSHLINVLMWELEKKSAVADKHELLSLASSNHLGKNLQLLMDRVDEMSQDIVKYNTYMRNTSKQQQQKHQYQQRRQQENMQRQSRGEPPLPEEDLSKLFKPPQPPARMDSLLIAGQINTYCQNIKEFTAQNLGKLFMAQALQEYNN
Sequence of OTUB1 (Q96FW1 whole entry): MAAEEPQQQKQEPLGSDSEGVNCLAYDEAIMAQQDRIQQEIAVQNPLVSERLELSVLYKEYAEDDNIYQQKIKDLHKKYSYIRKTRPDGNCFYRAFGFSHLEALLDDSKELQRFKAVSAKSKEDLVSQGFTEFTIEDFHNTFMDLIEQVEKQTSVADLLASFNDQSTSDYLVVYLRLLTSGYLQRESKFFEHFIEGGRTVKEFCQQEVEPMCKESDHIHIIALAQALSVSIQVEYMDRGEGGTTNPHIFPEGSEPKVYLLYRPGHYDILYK

O=C(CCl)NCC1(c2ccccc2)CC1
active: [1] -1.4 | [3] -1.15
inactive: [2] 0.0359 | [4] -0.053 | [5] 0.176 | [6] -0.0439 | [7] 0.0757 | [8] -0.368 | [9] -0.335

O=C(CN1CCN(C(=O)CCl)CC1)Nc1cccc(F)c1
inactive: [1] -0.606 | [2] -0.412 | [3] -0.967 | [4] -0.00546 | [5] 0.149 | [6] 0.21 | [7] -0.291 | [8] -0.422 | [9] -0.511

N#Cc1cnn(-c2ccccc2)c1NC(=O)CCl
inactive: [1] 0.0569 | [4] -0.258 | [5] 0.233 | [6] -0.0309 | [7] -0.0957 | [8] -0.641 | [9] -0.526
active: [2] -1.2 | [3] -4.3

COc1ccc(C2CCCN2C(=O)CCl)c(OC)c1 (centres undefined)
inactive: [1] -0.266 | [2] -0.54 | [4] -0.23 | [5] -0.25 | [6] 0.0093 | [7] 0.0641 | [8] 0.0731 | [9] -0.185
active: [3] -3.55

Cl.O=C(CCl)N1CCCC(c2ncc[nH]2)C1 (centres undefined)
inactive: [1] 0.0212 | [2] -0.259 | [3] -0.246 | [4] -0.0106 | [5] 0.267 | [6] 0.0977 | [7] -0.0773 | [8] -0.288 | [9] -0.22

Cc1cccc(C(CNC(=O)CCl)N2CCOCC2)c1.Cl (centres undefined)
inactive: [1] -0.0491 | [2] 0.0164 | [3] -0.497 | [4] 0.0302 | [5] 0.267 | [6] -0.778 | [7] -0.156 | [8] -0.199 | [9] -0.241

Cc1ccc(CC(NC(=O)CCl)c2ccccn2)cc1.Cl (centres undefined)
inactive: [1] -0.831 | [2] 0.249 | [3] -0.525 | [4] -0.0559 | [5] 0.165 | [6] -0.348 | [7] -0.0206 | [8] 0.0988 | [9] -0.157

O=C(CCl)N1CCOC2(CCC2)C1
inactive: [1] -0.352 | [2] -0.0796 | [3] -0.352 | [4] -0.125 | [5] 0.226 | [6] -0.0758 | [7] -0.141 | [8] -0.57 | [9] -0.148

CCCn1nccc1NC(=O)CCl
inactive: [1] 0.12 | [2] -0.199 | [4] -0.613 | [5] 0.123 | [6] 0.145 | [7] -0.396 | [8] 0.00925 | [9] -0.138
active: [3] -3.06

O=C(CCl)N1CCC(c2noc3cc(F)ccc23)CC1
active: [3] -1.19
inactive: [1] 0.141 | [2] -0.734 | [4] -0.419 | [5] 0.209 | [6] -0.1 | [7] -0.253 | [8] -0.413 | [9] -0.644

NC(=O)C1CCCCN1C(=O)CCl (centres undefined)
inactive: [1] 0.0736 | [2] -0.889 | [3] -0.748 | [4] 0.103 | [5] 0.0122 | [6] -0.18 | [7] -0.182 | [8] -0.464 | [9] -0.638

CC(=O)Nc1ccc(NC(=O)CCl)cc1
inactive: [1] 0.0593 | [2] -0.656 | [4] -0.081 | [5] -0.182 | [6] -0.285 | [7] -0.24 | [8] -0.296 | [9] -0.406
active: [3] -3.42

O=C(CCl)NC(Cn1ccccc1=O)c1ccccc1 (centres undefined)
inactive: [1] 0.152 | [2] -0.00539 | [4] 0.0892 | [5] -0.0521 | [6] 0.0796 | [7] -0.3 | [8] -0.122 | [9] -0.104
active: [3] -1.18

O=C(CCl)N1CCC(c2ccn[nH]2)C1 (centres undefined)
inactive: [1] -0.443 | [2] -0.622 | [3] -0.721 | [4] -0.232 | [5] 0.0161 | [6] -0.198 | [7] -0.156 | [8] -0.303 | [9] -0.376

Cc1nc(-c2cccc(NC(=O)CCl)c2)cs1
active: [3] -3.5
inactive: [1] 0.3 | [2] -0.742 | [4] -0.303 | [5] 0.167 | [6] 0.000667 | [7] -0.0946 | [8] -0.305 | [9] -0.539

O=C(CCl)NC1(c2ccc3c(c2)OCCO3)CCCC1
active: [3] -1.89 | [8] -1.1
inactive: [1] -0.035 | [2] -0.252 | [4] -0.19 | [5] -0.051 | [6] 0.0394 | [7] -0.359 | [9] -0.293

Reference: the supplement of paper PMC11732987, “Enantioselective OTUD7B fragment discovery through chemoproteomics screening and high-throughput optimisation” (Communications Chemistry, 2025)
